Screening data deposited in PubChem BioAssay by several laboratories.
Vif inh = HIV Vif self-association inhibitors, primary screen, imaging, HEK293T, single point; inhibition, % at 7.49 µM; AID 602346, 2012; HEK293T cells, Vif self-association by quenched fluorescence, 24 h; actives 0.35% (n = 340,000); in the data active = inhibition above about 50%, passing the limit was not always enough
aDG glyco act = activators of alpha-DG glycosylation, primary screen, uHTS, Pro5-aDG cells, AlphaScreen; alpha-DG glycosylation AlphaScreen (IIH6); 0% Pro5, 100% B10-LARGE cell signal; activation, % at 10 µM; actives 0.22% (n = 360,000); AID 624168, 2012;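 active = activation of at least 8% versus controls, or a plate z-score of at least 8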;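 note: Pro5 are CHO cells carrying HIG-tagged alpha-DG that lacks glycosylation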
N-glyco inh = increase of ERlucT glycosylation luciferase signal, primary screen, N-linked glycosylation inhibitor project, D54 ERlucT cells, luminescence, set 2 | D54 ERlucT glycosylation luciferase reporter, 24 h; percent of 100 nM tunicamycin response | reporter increase, % at 12.5 µM | actives 0.23% (n = 360,000) | AID 588692, 2011;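 active = mean luciferase reporter signal, scaled so untreated is 0 and the glycosylation-blocking control 100, at or above a set limit in every replicate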;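 note: luciferase carries N-glycosylation sites so blocking glycosylation raises the light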
ARNT-TACC3 inh = disruptors of ARNT/TACC3 protein interaction, primary screen, biochemical, AlphaScreen, single concentration | Transforming acidic coiled-coil-containing protein 3 (Homo sapiens), Q9Y6A5 | AlphaScreen His-ARNT PAS-B/GST-TACC3 binding, luminescence; TACC3 fragment carries E629A point mutation | inhibition, % at 9.99 µM | actives 0.66% (n = 390,000) | AID 623870, 2012;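 active = mean inhibition of replicates at least 50% and at least half of replicates each reaching 50%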
H9c2 protect = cardioprotection against H2O2-induced cell death, primary screen, uHTS, H9c2 cells, ATPLite luminescence | protection from H2O2 cell death, % at 20 µM | AID 588492, 2011 | H9c2 cardiomyocytes, H2O2 injury protection, 2 h | actives 0.63% (n = 360,000);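 active = compounds giving at least 50% protection of heart cells from peroxide-induced death in the single-dose screen, raw or plate-pattern-corrected value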
A number is an active result. Sampled rows, rich in hits. Any-hit rate of the full collection: about 1.7%.

For CCn1cc(CN2CCCC(C(=O)Nc3cccc(-c4cc5ccccc5[nH]4)c3)C2)c(C)n1 (stereo not given) the results were Vif inh 53, aDG glyco act inactive, N-glyco inh inactive and H9c2 protect inactive.
`O=S(=O)(c1ccccc1)N(c1ccccc1)S(=O)(=O)c1ccccc1` gave Vif inh inactive, aDG glyco act inactive, N-glyco inh inactive, ARNT-TACC3 inh inactive and H9c2 protect inactive.
Cc1c(C(=O)Nc2ccccc2)cn2c(nc3ccccc32)c1C#N was read as Vif inh inactive, aDG glyco act inactive, N-glyco inh inactive, ARNT-TACC3 inh inactive and H9c2 protect inactive.
CCN(CC)c1ccc(C=Nc2cc(C)ccc2C)c(O)c1 was read as Vif inh inactive, aDG glyco act inactive, N-glyco inh inactive and H9c2 protect inactive.
`COC(=O)c1ccccc1NCc1cc(=O)oc2cc(O)c(O)cc12` gave Vif inh inactive, aDG glyco act inactive, N-glyco inh inactive, ARNT-TACC3 inh inactive and H9c2 protect 67.
For CC1(C(=O)NCc2ccco2)Cc2c(-c3cccc(C(N)=O)c3)ccnc2O1 (stereo not given) the results were Vif inh inactive, aDG glyco act inactive, N-glyco inh 38 and H9c2 protect inactive.
Screening O=C(N[C@@H]1CC[C@@H](CCn2cc(C3(O)CCCC3)nn2)O[C@H]1CO)C1CC1 returned ARNT-TACC3 inh inactive.
C[C@@H]1CN([C@H](C)CO)C(=O)c2cc(NC(=O)C3CC3)ccc2O[C@@H]1CN(C)C(=O)Nc1ccc(F)cc1 was read as ARNT-TACC3 inh inactive.
`Cc1nn(C)c(C)c1CN(C)S(=O)(=O)c1ccc2ccccc2c1` gave Vif inh inactive, aDG glyco act 6.5, N-glyco inh inactive and H9c2 protect inactive.
For O=C(COC(=O)COc1ccc(Cl)cc1Br)NC1CCCCCC1 the results were Vif inh 59, aDG glyco act inactive, N-glyco inh inactive, ARNT-TACC3 inh inactive and H9c2 protect inactive.
Screening CCNC(=O)[C@@H]1[C@@H](CO)[C@@H]2Cn3c(cccc3=O)[C@H]1N2CCC(F)(F)F returned ARNT-TACC3 inh inactive.
For Cc1ccccc1C(=O)Nc1ccc2c(C#N)c3nc4ccccc4nc3n2c1 the results were Vif inh inactive, aDG glyco act inactive, N-glyco inh inactive, ARNT-TACC3 inh inactive and H9c2 protect 64.7.
CC(=O)Nc1nc(C)c(-c2csc(Nc3cccc(C(C)=O)c3)n2)s1 was read as Vif inh inactive, aDG glyco act inactive, N-glyco inh inactive, ARNT-TACC3 inh inactive and H9c2 protect 65.6.
`C=CCc1cccc(/C=N/NC(=O)CNc2ccccc2OC)c1O` gave Vif inh inactive, aDG glyco act inactive, N-glyco inh inactive, ARNT-TACC3 inh inactive and H9c2 protect 63.
`O=S(=O)(c1ccccc1)N(F)S(=O)(=O)c1ccccc1` gave Vif inh 58.9, aDG glyco act inactive, N-glyco inh inactive, ARNT-TACC3 inh inactive and H9c2 protect inactive.
For C[C@H]1CN([C@@H](C)CO)C(=O)c2cc(NC(=O)C3CCCCC3)ccc2O[C@@H]1CN(C)CC1CCCCC1 the results were ARNT-TACC3 inh inactive.
C[C@H]1CN([C@@H](C)CO)C(=O)c2cc(NC(=O)Nc3ccccc3)ccc2O[C@H]1CN(C)S(=O)(=O)c1cn(C)cn1 was read as ARNT-TACC3 inh inactive.
For CCOC(=O)Nc1c2ccccc2nc2ccccc12 the results were Vif inh inactive, aDG glyco act inactive, N-glyco inh 34.3, ARNT-TACC3 inh inactive and H9c2 protect inactive.
CC(O)CNc1ccc(-c2n[nH]c(=O)c3ccccc23)cc1[N+](=O)[O-] (stereo not given) was read as Vif inh inactive, aDG glyco act inactive, N-glyco inh inactive, ARNT-TACC3 inh inactive and H9c2 protect inactive.
